This note sets out measurements from PubChem BioAssay (NCATS).

Values joined by “and” are separate entries in the source; they are usually repeats but may differ in a detail not shown here. Equal values may be shown once. Results filed as inconclusive are left out. Active and inactive are the calls of the source. Unless noted, calls come from the whole dose curve; as a rule, active = well fitted curve in the direction sought with a large enough effect; inconclusive = small, poorly fitted or top-dose-only effect, or another doubt; inactive = no such curve, though single readings can be large; an effect the other way counts as inactive or inconclusive.

Assay [1] addresses Arylsulfatase A (Homo sapiens) (UniProt P15289). As to the kind of experiment: qHTS screen for enhancers of Arylsulfatase A (ASA1): LOPAC Validation Assay (AID 720538). Note: potency is the fitted concentration of half-maximal effect. A digest of the protocol: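 Cell-based enhancement test: residual ASA activity in SV40-transformed I179S patient fibroblasts is measured by pNCS turnover (0.5mM final, 14h, room temperature) following 48h compound incubation; higher fluorescence indicates activation.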
A general note: qHTS replaces the single test concentration by a dilution series.

A short description of assay [2]: qHTS for compounds that reverse cellular toxicity of Amyloid beta (A-beta) peptide in yeast: LOPAC Validation Assay (AID 720559).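 Note: plate controls were DMSO for no effect and equimolar ferric chloride plus clioquinol rescue for full effect.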 To be noted: Potency: rescue of growth toxicity. A digest of the protocol:
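Here, A-beta-toxic yeast grow with test compounds at 30 C for 48 hr before optical density at 600 nm is recorded; data are normalized against DMSO and the FeCl3-clioquinol control.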

A short description of assay [3]: qHTS for Activators of Parkin Expression: LOPAC Validation Assay (NLuc Reporter) (AID 720572). A digest of the protocol: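 NLuc signal, read 10 min after reagent and following a prior FLuc read, is normalized to DMSO (0) and positive controls (100%). Cells: neuronal Parkin-promoter coincidence reporter line; compounds tested 7-point, 24 h, 37 C, 5% CO2.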
In assay [4] the target is T1, Hexokinase-4 (Homo sapiens) + Glucokinase regulatory protein (Homo sapiens) (UniProt P35557+Q14397). Kind of assay: qHTS assay for inhibitors of recombinant human GCK-GKRP interaction: Diaphorase-coupled assay (AID 743205). A digest of the protocol: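 Signal derives from resorufin generated by diaphorase, linked to GCK turnover of glucose (5 mM) and ATP (0.4 mM). Enzyme complex was added after a 20-minute compound preincubation and monitored for 30 minutes.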
T1 sequence (P35557 whole entry, looked up): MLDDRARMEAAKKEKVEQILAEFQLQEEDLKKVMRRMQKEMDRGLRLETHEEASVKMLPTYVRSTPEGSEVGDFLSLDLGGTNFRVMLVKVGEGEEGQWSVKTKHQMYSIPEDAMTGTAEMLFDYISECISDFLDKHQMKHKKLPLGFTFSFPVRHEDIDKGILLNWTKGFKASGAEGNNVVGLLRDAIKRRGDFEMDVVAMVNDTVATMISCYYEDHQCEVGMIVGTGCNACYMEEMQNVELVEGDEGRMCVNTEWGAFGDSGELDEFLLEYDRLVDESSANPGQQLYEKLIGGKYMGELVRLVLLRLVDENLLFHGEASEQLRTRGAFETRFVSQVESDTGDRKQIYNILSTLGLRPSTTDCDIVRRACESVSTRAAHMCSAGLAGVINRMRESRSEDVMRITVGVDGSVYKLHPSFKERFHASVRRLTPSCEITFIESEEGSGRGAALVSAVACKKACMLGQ
T1 sequence (Q14397 whole entry, looked up): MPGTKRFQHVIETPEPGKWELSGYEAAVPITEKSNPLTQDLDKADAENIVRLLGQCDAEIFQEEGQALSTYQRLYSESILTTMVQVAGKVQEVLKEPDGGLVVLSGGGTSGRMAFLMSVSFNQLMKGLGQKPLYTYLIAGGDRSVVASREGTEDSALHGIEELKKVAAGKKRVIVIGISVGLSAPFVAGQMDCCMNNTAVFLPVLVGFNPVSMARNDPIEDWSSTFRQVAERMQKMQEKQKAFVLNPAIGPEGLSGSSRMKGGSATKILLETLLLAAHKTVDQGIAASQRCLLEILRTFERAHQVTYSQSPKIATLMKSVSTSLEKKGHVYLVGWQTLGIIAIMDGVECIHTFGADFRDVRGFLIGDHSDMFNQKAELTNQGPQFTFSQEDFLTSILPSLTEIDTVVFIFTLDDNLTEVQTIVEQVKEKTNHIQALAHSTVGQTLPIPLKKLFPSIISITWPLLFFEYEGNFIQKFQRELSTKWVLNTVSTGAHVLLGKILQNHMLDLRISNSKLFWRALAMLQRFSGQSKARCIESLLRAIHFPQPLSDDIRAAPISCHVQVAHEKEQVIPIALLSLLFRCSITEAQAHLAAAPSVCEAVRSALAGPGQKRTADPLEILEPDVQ

Assay [5] concerns the target T1, Hexokinase-4 (Homo sapiens) + Glucokinase regulatory protein (Homo sapiens). As to the kind of experiment: qHTS assay for inhibitors of recombinant human GCK-GKRP interaction: ADP-Glo assay (AID 743206).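 Note: plate controls were DMSO plus enzyme for no effect and no enzyme for full effect.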 A digest of the protocol:
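Pin-transferred compounds meet a 15 nM GST-GCK/15 nM FLAG-GKRP/2 uM S6P mix (dispense concentrations). ATP is then added to 0.4 mM final with 5 mM glucose, and the reaction runs 60 min at room temperature. ADP is quantified luminescently.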

Assay [6] shares this target. Kind of assay: qHTS assay for inhibitors of recombinant human GCK-GKRP interaction: HTRF assay (AID 743207).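 Note: 0% = DMSO with GCK present and -100% = DMSO wells lacking GCK.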 A digest of the protocol: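 Titration screening format: recombinant GST-GCK and FLAG-GKRP at 5 nM, S6P at 2 uM, labelled anti-tag antibodies, 60 min at RT, dual-wavelength HTRF readout.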
The nature of assay [7]: qHTS Assay for Identifying Gametocytocidal Compounds (AID 743244).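 For max response: % is set by controls: 0 for no effect and ±100 for the full control effect; actives lower the fluorescent signal which means gametocytes are killed.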 Note: potency is the fitted concentration of half-maximal effect. The conditions noted are these: P. falciparum 3D7 stage III-V gametocytes, alamarBlue, 72 h; max response: stronger effect = lower value. A digest of the protocol: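 Stage III-V P. falciparum 3D7 gametocytes, 20,000 per well, were exposed to compounds for 72 h at 37C, 5% CO2. AlamarBlue was then added for 24 h and viability was read as fluorescence at Ex 525/Em 598 nm.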

Assay [8] is described as follows: qHTS for Activators of Parkin Expression: LOPAC Validation Assay (FLuc Reporter) (AID 720573; note: potency is the fitted concentration of half-maximal effect). A digest of the protocol: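 Readout is FLuc luminescence from neuronal reporter cells (Parkin promoter, FLuc plus NLuc) after 24 h compound exposure in dose response. Values normalized to neutral DMSO and positive-control compounds.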
Assay [9] in a line: qHTS assay for small molecule agonists of the antioxidant response element (ARE) signaling pathway measured by Nrf2-dependant transcriptional activity (AID 720636; active = well fitted curve in the direction sought with a large enough effect in the repeat runs; an effect the other way counts as inactive or inconclusive;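 note: HepG2 cells with an ARE-driven luciferase reporter; % of control where 0% means no effect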). A digest of the protocol:
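Nrf2-dependent transcription is measured in ARE-luc HepG2 cells: compound is applied for 16 hr at 37 C after a 6 hr attachment period, and luciferase activity is quantified by luminescence using ONE-Glo.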

A short description of assay [10]: qHTS assay for small molecule antagonists of the retinoid-related orphan receptor gamma (ROR-gamma) signaling pathway - cell viability counter screen (AID 720652; active = well fitted curve in the direction sought with a large enough effect in the repeat runs; an effect the other way counts as inactive or inconclusive;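 note: CHO reporter cells with doxycycline-induced ROR-gamma expression; compound exposure lasted 16 hr before ATP read; % is set by controls: 0 for no effect and ±100 for the full control effect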). A digest of the protocol: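 ATP-based viability readout in the ROR-gamma reporter CHO cells after 16 hr compound exposure under doxycycline induction.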
The nature of assay [11]: qHTS assay for small molecule agonists of the antioxidant response element (ARE) signaling pathway measured by Nrf2-dependant transcriptional activity - cell viability counter screen (AID 720653; active = well fitted curve in the direction sought with a large enough effect in the repeat runs; an effect the other way counts as inactive or inconclusive; note: % is set by controls: 0 for no effect and ±100 for the full control effect). To be noted: ARE-bla HepG2 viability, CellTiter-Glo ATP luminescence, 16 h; max response: stronger effect = lower value. A digest of the protocol:
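ARE-bla HepG2 cells treated with compounds for 16 h at 37C; this counter screen measures viability as intracellular ATP by CellTiter-Glo luminescence after 30 min at room temperature.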

A short description of assay [12]: qHTS assay for cell viability of HEK293 cells (AID 743288). Note: % is set by controls: 0 for no effect and ±100 for the full control effect; nearly all actives have a fitted effect of over 50% in size. The conditions noted are these: ATP luminescence (CellTiter-Glo), 18 h; max response: stronger effect = lower value. A digest of the protocol: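 HEK293, 18 h, 37 C, ATP luminescence. Cells at 2,000/well were allowed at least 5 h to settle before dosing; CellTiter-Glo developed 30 min at RT.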
Assay [13] is described as follows: qHTS assay for cell viability of the p53RE-bla HCT-116 cell line (AID 743292). Note: % is set by controls: 0 for no effect and ±100 for the full control effect; nearly all actives have a fitted effect of over 55% in size. A digest of the protocol: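 ATP-based luminescence, 16 h compound exposure at 37 C, p53RE-bla HCT-116 cells at 4,000/well.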
A short description of assay [14]: qHTS profiling of the MIPE4 collection as inhibitors of Plasmodium falciparum (3D7) proliferation (AID 743344; call rule not given here;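 note: scaled between DMSO vehicle wells and 0.29 µM artemisinin as full inhibition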). The conditions noted are these: P. falciparum 3D7 in erythrocytes, SYBR Green DNA fluorescence, 72 h; at 28.5 µM (top of the series). A digest of the protocol:
(§1)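 Parasite DNA was quantified by SYBR Green I fluorescence (ex 485, em 535 nm) after overnight lysis in saponin/Triton buffer at room temperature. Cultures at 0.3% parasitemia and 2.5% hematocrit were first exposed to compound for 72 h at 37 C; signals were normalised to artemisinin (0.29 uM) and vehicle wells.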

The nature of assay [15]: qHTS profiling of the MIPE4 collection as inhibitors of Plasmodium falciparum (DD2) proliferation (AID 743345; call rule not given here). The conditions noted are these: P. falciparum Dd2 in erythrocytes, SYBR Green DNA, 72 h; at 28.5 µM (top of the series). A digest of the protocol: as §1
Assay [16] in a line: qHTS profiling of the MIPE4 collection as inhibitors of Plasmodium falciparum (DD2) proliferation (Rep 2) (AID 743346; call rule not given here). To be noted: P. falciparum Dd2 in erythrocytes, SYBR Green DNA, 72 h; at 28.5 µM (top of the series). A digest of the protocol:
as §1

Assay [17] in a line: qHTS profiling of the MIPE4 collection as inhibitors of Plasmodium falciparum (HB3) proliferation (AID 743347; call rule not given here;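 note: plate controls were DMSO vehicle wells for no effect and artemisinin wells for full effect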). To be noted: P. falciparum HB3 in erythrocytes, SYBR Green DNA, 72 h; at 28.5 µM (top of the series). A digest of the protocol:
as §1

Sequence of Arylsulfatase A (Homo sapiens) (P15289 whole entry, looked up): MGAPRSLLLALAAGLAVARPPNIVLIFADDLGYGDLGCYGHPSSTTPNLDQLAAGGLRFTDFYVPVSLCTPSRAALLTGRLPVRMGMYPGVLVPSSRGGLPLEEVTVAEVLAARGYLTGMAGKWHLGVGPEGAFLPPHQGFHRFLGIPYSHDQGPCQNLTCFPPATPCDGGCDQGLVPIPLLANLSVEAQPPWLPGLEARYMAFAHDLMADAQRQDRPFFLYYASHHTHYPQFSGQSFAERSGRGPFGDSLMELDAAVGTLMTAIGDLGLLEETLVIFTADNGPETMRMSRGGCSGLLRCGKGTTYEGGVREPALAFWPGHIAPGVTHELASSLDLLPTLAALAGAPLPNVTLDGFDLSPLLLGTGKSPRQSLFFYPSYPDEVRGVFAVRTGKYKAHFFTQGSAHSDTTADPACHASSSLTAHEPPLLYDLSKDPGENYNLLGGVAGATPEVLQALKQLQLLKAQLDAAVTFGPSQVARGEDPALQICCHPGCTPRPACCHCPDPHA

Take `OC[C@H]1O[C@@H](n2cnc3c(Nc4ccccc4)ncnc32)[C@H](O)[C@@H]1O`: the Potency entry in assay [1], in [2], in assay [3], in [5] and in assay [6] was “inactive” throughout. Besides, the result in [4] was inactive. In addition, the max response in assay [7] is -5.57% (inactive).

Consider `CCN(CC)c1ncnc2c1ncn2[C@@H]1O[C@H](COP(=O)(O)OP(=O)(O)C(Br)(Br)P(=O)(O)O)[C@@H](O)[C@H]1O`, for which the Potency entry in [1], in assay [2], in assay [3], in assay [8] and in [6] was “inactive” in each case. For the same molecule, in [4], the result was inactive. In addition, the max response in [7] was -1.02% (inactive).

On to `CN1CCc2cc(O)c(O)cc2C(c2ccccc2)C1` (stereo unspecified), for which the Potency in assay [1] was 21.3 µM (active). For the same molecule, the Potency result in assay [3], in [8], in assay [5] and in assay [6] was “inactive” in each case. Further, the result in assay [4] was inactive.

As for `O=C1C(SCCO)=C(SCCO)C(=O)c2ccccc21`, the Potency entry in assay [1], in assay [3], in assay [8] and in assay [5] was “inactive” in each case. Besides, the result in [4] was inactive. The Potency in [7] was 1.41 µM (active).

For `CN1[C@@H](CC(=O)c2ccccc2)CCC[C@H]1C[C@H](O)c1ccccc1`, the Potency result in assay [2], in [3], in assay [8], in assay [5] and in assay [6] was “inactive” each time. Besides, the outcome in assay [4] was inactive.

As for `O=[N+]([O-])c1ccc2c(c1)S(=O)(=O)C=C2`, the Potency entry in [1], in [3], in [8], in assay [5] and in assay [6] was “inactive” throughout. In addition, in assay [4], the outcome was inactive. In addition, the Potency in [7] was 1 µM (active).

Take `Cc1cc(NC(=O)Nc2ccc3c(ccn3C)c2)sn1`: the Potency entry in [1], in assay [3] and in assay [5] was “inactive” each time. The Potency in assay [8] was 5.8 µM (active). Moreover, the result in assay [4] was inactive. Besides, the max response in assay [7] was 24.1% (inactive).

For `CN(C)CCC(c1ccc(Cl)cc1)c1ccccn1` (stereo unspecified), the Potency entry in [2], in assay [3], in [8], in assay [9], in [10] and in [5] was “inactive” each time. The Potency result in assay [6] and in assay [13] was “inactive” each time. Besides, the max response is -2.73% (inactive) in [11] and -8.98% (inactive) in [12]. The outcome in [4] was inactive. The parasite growth, % of DMSO control in [14] turned out to be 105%. This molecule also displayed a parasite growth remaining, % of DMSO control (lower = more inhibition) in [15] of 70.9%. The parasite growth, % of control (lower = inhibition) in assay [16] came out at 38.1%. In addition, the growth, % of control in assay [17] is 78.9%.

As to `COc1ccc(/C=C/C(=O)Nc2ccccc2C(=O)O)cc1OC`, the Potency in assay [1] is 6.75 µM (active). The Potency entry in assay [8], in assay [5] and in assay [6] was “inactive” each time. The outcome in assay [4] was inactive. The max response in [7] is 46% (inactive) and -4.4% (inactive).
